The results in this text go back to PubChem BioAssay.

A short description of this experiment: stimulators of nuclear beta-catenin in C2C12, primary screen, imaging, WNT3A-conditioned medium, mouse C2C12, NPC library (AID 1117326). Also: reference of the scale not given here. Particulars: stimulation, at 2 µM, stronger effect = higher value.
Take `Cc1cccc(C)c1NC(=O)CN1CCCC1=O`: the nuclear beta-catenin stimulation stood at 0.9%.
For the compound `CC(=O)[C@H]1CC[C@H]2[C@@H]3CC[C@H]4C[C@H](O)CC[C@]4(C)[C@H]3C(=O)C[C@]12C`, the nuclear beta-catenin stimulation was -0.7%.
To `CC(O)CN1CCN(CC(=O)[O-])CCN(CC(=O)[O-])CCN(CC(=O)[O-])CC1.[Gd+3]` (stereo not given) belongs -0.7%; to `CCCN1CCC[C@@H]2Cc3nc(N)ncc3C[C@H]21`, -0.2%; to `CC(C)c1c(CN(C)C(C)Cc2ccccc2)n(C)n(-c2ccccc2)c1=O` (stereo not given), 5.4%.
For `Cn1c(CCCC(=O)O)nc2cc(N(CCCl)CCCl)ccc21`, the nuclear beta-catenin stimulation turned out to be 0.9%.
Consider `CN1[C@@H]2CC[C@H]1CC(OC(=O)c1cc(Cl)cc(Cl)c1)C2` (stereo not given in full), for which the nuclear beta-catenin stimulation was found to be 3.7%.
With `O=[N+]([O-])c1ccc([As](=O)(O)O)cc1`, the nuclear beta-catenin stimulation is 1%.
To `COP(=O)(OC)OC=C(Cl)Cl` belongs -1.3%.
Turning to `FC(F)(F)c1cccc(C2=CCN(CCc3ccc4ccccc4c3)CC2)c1`, the nuclear beta-catenin stimulation was -1.5%.
Consider `COc1ccc(CN2CCNCC2)c(OC)c1OC`, for which the nuclear beta-catenin stimulation was determined as 1.1%.
With `COP(=O)(OC)C(O)C(Cl)(Cl)Cl` (stereo not given), the nuclear beta-catenin stimulation amounted to 0.4%.
Regarding `C#C[C@]1(O)C=C[C@H]2[C@@H]3CCC4=CC(=O)CC[C@@H]4[C@H]3CC[C@@]21CC`, the nuclear beta-catenin stimulation is -1%.
Regarding `Cc1ncsc1CCCl`, the nuclear beta-catenin stimulation was found to be 2.4%.
Consider `C=CCN1C[C@H](C)N([C@H](c2ccc(C(=O)N(CC)CC)cc2)c2cccc(OC)c2)C[C@H]1C`, for which the nuclear beta-catenin stimulation is -0.7%.
In the case of `CCCCc1ccc(C(=O)O)nc1`, the nuclear beta-catenin stimulation stood at 2.6%.
`Cc1ccc(S(=O)(=O)N[C@@H](CCCCN)C(=O)CCl)cc1`: the nuclear beta-catenin stimulation was 0%.
To `c1ccc(C2CC2)c(OCC2=NCCN2)c1` belongs 0.6%; to `Fc1ccc(C(OCCN2CCN(CCCc3ccccc3)CC2)c2ccc(F)cc2)cc1`, -0.6%; to `CC[N+](CC)(CC)CC`, 0.6%.
In the case of `O=c1n(Cl)c(=O)n(Cl)c(=O)n1Cl` it was -0.3%; in that of `CCCCC/C=C\C/C=C\C/C=C\C/C=C\CCCC(=O)NCC(=O)O`, 0.6%.
As to `COC[C@@H](NC(C)=O)C(=O)NCc1ccccc1`, the nuclear beta-catenin stimulation was -0.7%.
In the case of `CCOC(=O)CC(SP(=S)(OC)OC)C(=O)OCC` (stereo not given) it was -0.1%.
Consider `C[C@]12CC[C@H](O)CC1=CC[C@@H]1[C@@H]2CC[C@]2(C)C(=O)CC[C@@H]12`, for which the nuclear beta-catenin stimulation turned out to be 1.2%.
`O=C(O)Cc1ccccc1`: the nuclear beta-catenin stimulation worked out at 0.3%.
To `CC(C)(C)OC(=O)c1ncn2c1[C@@H]1CCCN1C(=O)c1c(Br)cccc1-2` belongs 2.4%.
For `NCC1(CC(=O)O)CCCCC1`, the nuclear beta-catenin stimulation came to 2.1%.
Regarding `Cc1nnc2n1-c1sc(CCC(=O)N3CCOCC3)cc1C(c1ccccc1Cl)=NC2`, the nuclear beta-catenin stimulation was -0.9%.
With `CCCC[N+]1(C)[C@@H]2CC(OC(=O)[C@H](CO)c3ccccc3)C[C@H]1[C@@H]1O[C@@H]12` (stereo not given in full), the nuclear beta-catenin stimulation was -0.2%.
For `CNCC(=O)c1ccc(O)c(O)c1`, the nuclear beta-catenin stimulation was -1.5%.
`C[N+]1(C)[C@@H]2CC[C@H]1CC(OC(=O)C(CO)c1ccccc1)C2` (stereo not given in full): the nuclear beta-catenin stimulation is -0.7%.
In the case of `Clc1cccc(SC2CCNCC2)n1` it was 2%.
As to `O=C(NC(=O)c1c(F)cccc1F)Nc1cc(Cl)c(OC(F)(F)C(F)C(F)(F)F)cc1Cl` (stereo not given), the nuclear beta-catenin stimulation came to 1.2%.
As to `CC(C)NCC(O)c1ccc(N)c(C#N)c1` (stereo not given), the nuclear beta-catenin stimulation is -0.3%.
On to `CN1C[C@@H](NS(=O)(=O)N(C)C)C[C@@H]2c3cccc4c3c(cn4C)C[C@H]21`, for which the nuclear beta-catenin stimulation amounted to 1.4%.
Turning to `O=C1NCN(c2ccccc2)C12CCN(CC1COc3ccccc3O1)CC2` (stereo not given), the nuclear beta-catenin stimulation came to 0.8%.
Turning to `COc1ccc(C(=O)c2c(C)n(CCN3CCOCC3)c3ccccc23)cc1`, the nuclear beta-catenin stimulation was 0.9%.
Turning to `N#CC(C#N)=Cc1ccc(O)c(O)c1`, the nuclear beta-catenin stimulation turned out to be 3.3%.
With `O=C(O)c1ccc2[nH]cc(CCCCN3CC=C(c4ccccc4)CC3)c2c1`, the nuclear beta-catenin stimulation is -1.8%.
